Results: PubChem BioAssay AID1443 (Sanford-Burnham Center for Chemical Genomics, 2008)
The whole screen tested about 220,000 compounds, of which about 880 (0.4%) were called active. Only a selection was taken, and actives are over-represented in it overall. Unmarked numbers belong to inactive results.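 The calls were made as follows: active = cell killing above 50% in the first pass at 4 µM, then a duplicate retest at 5 µM averaging 50% or more; inactive = the rest.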

assay: PPC-1 cell viability loss under TRAIL – PPC-1 cells, ATPLite luminescence, uHTS, TRAIL potentiator project, primary screen (AID 1443); conditions: PPC-1 cells + TRAIL, hits give high values; at 4 µM unless noted;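 also: plate controls were cells with TRAIL plus DMSO for no effect and medium-only wells lacking cells for full effect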

Compound | cell killing (% activity)
Cc1cc(C)c2nc(NC(=O)c3ccc4c(c3)OCO4)sc2c1 | 4.5%
Cc1cc(C)c(C)c(S(=O)(=O)N[C@@H](C)C(=O)OC(C)C(=O)NC(N)=O)c1C (some centres not stated) | 18.2%
O=C(CCS(=O)(=O)c1ccccc1Cl)Nc1ccc(S(=O)(=O)Nc2ncccn2)cc1 | 1.8%
COc1ccc(NC(=O)C2CCC(CNc3c(N4CCCCC4)c(=O)c3=O)CC2)c(OC)c1 (configuration not stated) | -39.4%
COc1ccc(CCNCC(O)Cn2ccc3ccccc32)cc1OC (configuration not stated) | -2.7%
Cc1[nH]n(-c2ccccc2)c(=O)c1/C=N/NC(=O)c1ccoc1C | 29.6%
O=C(COC(=O)c1ccc(S(=O)(=O)Nc2ccccc2)cc1)NCC1CCCO1 (configuration not stated) | 14.7%
O=C(N/N=C/c1cc([N+](=O)[O-])ccc1O)/C(=C\c1cccs1)NC(=O)c1ccccc1 | 8.1%
COCCNc1nc(-c2ccccc2)nc2c1oc1ccccc12 | 8.8%
Cc1noc(/C=C/c2ccco2)c1S(=O)(=O)N1CCC(C(=O)Nc2ccc(Cl)cn2)CC1 | 24.3%
CCOC(=O)CSc1nnc(-c2ccc([N+](=O)[O-])cc2)o1 | 7.7%
CC(=O)c1sc(NC(=O)c2cccc3ccccc23)nc1C | 32%
COc1ccc(-c2csc(Nc3ccccn3)n2)cc1 | 26.9%
CC(CNC(=O)c1ccc(N)cc1)NC(=O)c1ccc(N)cc1 (configuration not stated) | 15.7%
O=C(N/N=C/C=C/c1ccco1)c1cccs1 | 24.4%
Cc1ccc(C(=O)NNC2=Nc3cc([N+](=O)[O-])ccc3OC2)cc1 | -2.5%
Clc1ccc(-c2cc(-c3ccccn3)on2)c(Cl)c1 | 88% [at 5 µM] (active)
COc1ccc(-c2nc(SCC(=O)N3CCOCC3)n[nH]2)cc1 | 4.4%
O=C(NCCCN1CCN(c2ccc(F)cc2)CC1)Nc1ccc([N+](=O)[O-])cc1 | -6.5%
COc1cccc(/C=N\NC(=O)C2=NNC(=O)C2C)c1O (configuration not stated) | 24.7%
Cc1cc(C2=NNC(=Nc3ccc(S(=O)(=O)N4CCOCC4)cc3)SC2)c(C)n1CC1CCCO1 (configuration not stated) | 8.5%

Compound | cell killing (% activity)
C=CCn1c(C)cc(C2=NNC(=NCC)SC2)c1C | 88.8% [at 5 µM] (active)
COc1cc(/C=N/Nc2nn3cnnc3c3ccccc23)cc(OC)c1OC | 58.2% (active)
O=C(O)/C(=C/c1cccnc1)NC(=O)c1ccccc1 | 9%
CCOC(=O)c1c(C)[nH]c(=S)c(C#N)c1-c1ccccc1 | 18.1%
CCOc1ccc(/C=N/Nc2nncc(-c3ccccc3)n2)cc1OC | -7.3%
COc1cccc(-c2cc(C(=O)N/N=C/c3ccc(OC)c(COC(C)=O)c3)c3ccccc3n2)c1 | 4.5%
COC(=O)[C@H](CC(C)C)NC(=O)N1CCCCC1C (some centres not stated) | 8.6%
Nn1c(SCC(=O)NC2CCCC2)nnc1-c1ccccc1F | 2.5%
CCOC(=O)c1c(C)[nH]c2c1-c1ccccc1C(=O)C2=O | 96.5% [at 5 µM] (active)
O=C(O)COCC(=O)NCc1csc2ccc(Cl)cc12 | 6.2%
COc1ccc(OC)c(NC(=O)N[C@H](Cc2ccccc2)C(=O)NN)c1 | -4.7%
CCCc1cc(=O)[nH]c(SCC(=O)N2CCN(S(=O)(=O)c3ccc(C)cc3C)CC2)n1 | -8.7%
O=C(Nc1nnc(SCc2ccccc2Cl)s1)c1cccc([N+](=O)[O-])c1 | 2.1%
COc1ccc(C(=O)/C=C/Nc2ccccn2)cc1 | 74.5% [at 5 µM] (active)
COc1cccc(/C=N/NC(=O)c2[nH]nc3c2CCc2ccccc2-3)c1O | 57.1% (active)
CC(C)CNC(=S)Nc1ccc(F)cc1 | 31.5%
Nc1ncc(-c2cc3ccccc3oc2=O)s1 | 11.4%
Cc1noc(C)c1S(=O)(=O)N(C)Cc1ccccc1 | 17.3%
COc1ccc(CCNC2=CC(=O)CC(C)(C)C2)cc1 | 14.5%
O=C(c1ccc(F)cc1)n1c(=S)nc2ccccn21 | 81.3% [at 5 µM] (active)
CC(=O)c1ccc(NC(=O)C2CC(=O)Nc3nc4ccccc4n32)cc1 (configuration not stated) | 27.4%
